A short description of assay [1]: NCI Yeast Anticancer Drug Screen. Data for the rad50 strain (AID 155).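 Further: 0% = growth of vehicle-only cultures of the same strain.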 The conditions noted are these: S. cerevisiae rad50 strain growth inhibition; at 50.0 µM; hits give high values. The method, boiled down:
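Relative growth inhibition (compound vs vehicle) was measured in yeast with a defined repair-gene alteration.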

Assay [2] can be described thus: NCI Yeast Anticancer Drug Screen. Data for the mec2-1 strain (AID 157). Particulars: S. cerevisiae mec2-1 strain, at 50.0 µM, hits give high values. The method, boiled down:
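Each compound was tested on mec2-1 yeast, a strain altered in DNA damage repair or cell cycle control. Growth inhibition is reported relative to vehicle.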

Assay [3] can be described thus: NCI Yeast Anticancer Drug Screen. Data for the sgs1 mgt1 strain (AID 161).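 Further: 0% = growth of cultures given vehicle only.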 The conditions noted are these: S. cerevisiae sgs1 mgt1 strain, at 50.0 µM, hits give high values. A digest of the protocol: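 Inhibition of yeast growth, normalised to vehicle-treated controls, is reported for a strain bearing genetic alterations in DNA damage repair.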
Assay [4] is described as follows: NCI Yeast Anticancer Drug Screen. Data for the cln2 rad14 strain (AID 165).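 Further: 0% = growth equal to vehicle treated cultures.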 Particulars: S. cerevisiae cln2 rad14 strain, at 50.0 µM, hits give high values. A digest of the protocol:
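Test compounds were added to cln2 rad14 yeast cultures; inhibition of growth was then determined by comparison with vehicle treatment.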

Assay [5] can be described thus: NCI Yeast Anticancer Drug Screen. Data for the bub3 strain (AID 167). The conditions noted are these: S. cerevisiae bub3 mutant strain, at 50.0 µM, hits give high values. A digest of the protocol:
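Screening used yeast with an engineered genetic alteration affecting cell cycle control. Compound-exposed cultures were compared with vehicle cultures, and reduced growth was taken as inhibition.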

Assay [6] is described as follows: NCI Yeast Anticancer Drug Screen. Data for the mlh1 rad18 strain (AID 175). Particulars: S. cerevisiae mlh1 rad18 strain growth inhibition; at 50.0 µM; hits give high values. A digest of the protocol: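 Inhibition values reflect reduced growth of mutant yeast versus vehicle-treated controls following compound exposure; the mutations affect DNA damage repair.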

The panel holds about 79,000 compounds, 15% with a hit somewhere; the sample as a whole holds those more often. A number with no mark means an inactive call. Activity calls are given as the source filed them. No stated cut-off is given here; in the data, active means growth inhibition above about 70%; inactive means the rest.

In the case of `O=c1[nH]c(NCc2ccc(Cl)cc2)nc2nc[nH]c12`, the growth inhibition was 0.85% in assay [1]; -3.85% in assay [2]; -19.5% in assay [3]; 12.2% in assay [4]; -8.55% in assay [5]; -46.4% in assay [6].

Regarding `Cc1ccc(C)o1`, the growth inhibition in assay [1] is -5.3%; in assay [2], 5.5%; in assay [3] it was -8.65%; in assay [4], -12.2%; in assay [5], -1.1%; in assay [6] it was 2.6%.

As to `CNC(=S)NNC1=NCCCN1`, the growth inhibition in assay [1] was -48.5%; in assay [2] it was -10.2%; in assay [3], -25.9%; in assay [4], 13.8%; in assay [5], 9.75%; in assay [6] it was -9.9%.

Consider `O=C(CN1CCCC1)Nc1ccc2c(c1)C1Oc3ccccc3CC1CO2` (configuration not stated), for which the growth inhibition in assay [1] is 7.65%; in assay [2], 4.2%; in assay [3], 5.55%; in assay [4] it was 11.6%; in assay [5], -12.7%; in assay [6], 30.6%.

As for `Cc1ncc(CO)c(/C=N\Nc2ccc([N+](=O)[O-])cc2[N+](=O)[O-])c1O`, the growth inhibition in assay [1] was -21.4%; in assay [2], 19.2%; in assay [3], 9.7%; in assay [4], -17.7%; in assay [5] it was 11.3%; in assay [6], 13.9%.

Consider `COc1ccc(CC2Cc3ccccc3CC(=O)N2)cc1OC` (configuration not stated), for which the growth inhibition in assay [1] is 36.5%; in assay [2], -54.3%; in assay [3] it was -4.4%; in assay [4], 3.65%; in assay [5] it was 25.6%; in assay [6], -38.1%.

For the molecule `S=C(NCc1cccc2ccccc12)Nc1ccccc1`, the growth inhibition in assay [1] is -9.3%; in assay [2], 7.8%; in assay [3], 39%; in assay [4] it was -27.5%; in assay [5] it was 8.8%; in assay [6] it was 20.9%.

On to `C=CCNC(=O)N(CCCCC(NC(C)=O)C(=O)NCc1ccccc1)Cc1ccccc1` (configuration not stated), for which the growth inhibition is 11.7% in assay [1]; 6.55% in assay [2]; -12.7% in assay [3]; 11.5% in assay [4]; 16.4% in assay [5]; 11.9% in assay [6].

Turning to `Cc1ccc2c(c1)N=C(Nc1ccccc1)N=S2(C)=O` (configuration not stated), the growth inhibition in assay [1] was 2.95%; in assay [2], -18.7%; in assay [3] it was 0.45%; in assay [4], -11.7%; in assay [5] it was -7.55%; in assay [6], -41.5%.

As to `CCCOc1cc2c(cc1C(C)(C)c1ccccc1)OCO2`, the growth inhibition was -16.9% in assay [1]; -18.6% in assay [2]; -12.7% in assay [3]; -27.9% in assay [4]; -3.5% in assay [5]; -15.4% in assay [6].

With `CC(=O)Nc1cc(F)c(N=Nc2ccc(F)cc2)c(F)c1`, the growth inhibition is 5.3% in assay [1]; -0.6% in assay [2]; 13.4% in assay [3]; -36.9% in assay [4]; -16.1% in assay [5]; 3.45% in assay [6].

Take `CCCCCCCCCCCC(=O)OCC1OC(n2cc(F)c(=O)[nH]c2=O)C(NC(=O)OCc2ccccc2)C(O)C1O` (configuration not stated): the growth inhibition was 62.8% in assay [1]; 5.85% in assay [2]; 31.2% in assay [3]; 18.8% in assay [4]; 18.1% in assay [5]; 24.8% in assay [6].

With `CCCC1(CCC)OC(=O)C(CC)(CC)C(=O)O1`, the growth inhibition in assay [1] was -10.8%; in assay [2] it was -3.2%; in assay [3], -1.6%; in assay [4] it was -23.2%; in assay [5], 14.1%; in assay [6] it was -6%.

Consider `Cc1ccc(S(=O)(=O)N(C)C)cc1NC1=NCCO1`, for which the growth inhibition in assay [1] is -2.55%; in assay [2], 5.75%; in assay [3], 7.85%; in assay [4], -40.4%; in assay [5] it was -1%; in assay [6], -2.6%.

With `O=c1[nH]cnc2c1CN(c1ccc(Cl)cc1)C2`, the growth inhibition in assay [1] was -14.5%; in assay [2], 3.45%; in assay [3], -11.3%; in assay [4], -29.6%; in assay [5] it was -19.2%; in assay [6] it was -1.9%.

`O/N=C/C(=Nc1cccc2ccccc12)NO`: the growth inhibition in assay [1] was -11.1%; in assay [2] it was -12.8%; in assay [3], -12.1%; in assay [4], -10.3%; in assay [5] it was -5.7%; in assay [6], 13.9%.

With `NC(=O)SCC(=O)Nc1ccc2ncccc2c1`, the growth inhibition in assay [1] is -18.9%; in assay [2] it was 4.7%; in assay [3] it was -22.8%; in assay [4], -27.2%; in assay [5], -8.15%; in assay [6], 2.8%.

Consider `CC(C)CSc1nc2ccc(N=Cc3ccccc3O)cc2s1`, for which the growth inhibition in assay [1] was -29.4%; in assay [2] it was -5.5%; in assay [3], -11.3%; in assay [4], -13%; in assay [5], 8.75%; in assay [6], -17.3%.

Take `O=C(O)CC(NC(=O)OCc1ccccc1)C(=O)OCc1ccccc1` (configuration not stated): the growth inhibition in assay [1] was 0.55%; in assay [2] it was 17.9%; in assay [3] it was -12.3%; in assay [4] it was -16.6%; in assay [5] it was -21.1%; in assay [6], -20.1%.

Take `CC1C(=O)OC(=O)C1C` (configuration not stated): the growth inhibition in assay [1] was -11.2%; in assay [2] it was -6.2%; in assay [3] it was 11.5%; in assay [4] it was 4%; in assay [5] it was -4.6%; in assay [6], 8.8%.

Turning to `CC(=O)OCC1OC(SC2=NC(=O)/C(=C/c3ccccc3)S2)C(OC(C)=O)C(OC(C)=O)C1OC(C)=O` (configuration not stated), the growth inhibition was 40.2% in assay [1]; 35.4% in assay [2]; 55.4% in assay [3]; 15.8% in assay [4]; -4.1% in assay [5]; 43.8% in assay [6].

For `COc1cc([N+](=O)[O-])ccc1C(=O)NC(CCC(=O)O)C(=O)O` (configuration not stated), the growth inhibition in assay [1] was -12.6%; in assay [2], -19.9%; in assay [3], 19.1%; in assay [4], -20.4%; in assay [5] it was 28.6%; in assay [6], -22.1%.

In the case of `O=C1S/C(=C2\C(=O)N(CN3CCCCC3)c3ccccc32)C(=O)N1CN1CCCCC1`, the growth inhibition in assay [1] is 26.6%; in assay [2], -13.1%; in assay [3] it was -3.85%; in assay [4], 4.65%; in assay [5], -1.1%; in assay [6], 31.1%.

In the case of `CCOC(=O)[C@H]1CS[C@]2(c3ccco3)CC(=O)N12`, the growth inhibition was 14.4% in assay [1]; 8.1% in assay [2]; -12.6% in assay [3]; -36.2% in assay [4]; 1.6% in assay [5]; 44.1% in assay [6].

For the molecule `COC(=O)c1cc2c(cc1CC(Cc1ccc3c(c1)CCCC3)C(=O)OC)CCCC2` (configuration not stated), the growth inhibition is -2.1% in assay [1]; 1.35% in assay [2]; -15.2% in assay [3]; 2.35% in assay [4]; -2.25% in assay [5]; -5.15% in assay [6].

On to `CC(=O)OCC1OC(n2c(=S)n(-c3ccc([N+](=O)[O-])cc3)c(=O)c3ccccc32)C(OC(C)=O)C(OC(C)=O)C1OC(C)=O` (configuration not stated), for which the growth inhibition in assay [1] is -6.3%; in assay [2], 19.1%; in assay [3] it was -9.55%; in assay [4] it was 19%; in assay [5] it was 11.8%; in assay [6], 9.1%.

For the molecule `NNC(=O)CC(O)C(=O)NN` (configuration not stated), the growth inhibition in assay [1] was -4.7%; in assay [2], -0.8%; in assay [3], -1.85%; in assay [4] it was 11.4%; in assay [5] it was -1.75%; in assay [6] it was 4.75%.

As to `CCOC(=O)C1Cc2ccccc2OC1=O` (configuration not stated), the growth inhibition in assay [1] is -9.4%; in assay [2], -15.2%; in assay [3], 20.4%; in assay [4], 12.8%; in assay [5] it was 9.55%; in assay [6] it was 3.85%.

On to `Nc1cccc(/C=C/c2ccc([N+](=O)[O-])cc2)c1`, for which the growth inhibition is -2.3% in assay [1]; 24.6% in assay [2]; 54.7% in assay [3]; -12.4% in assay [4]; 30% in assay [5]; 39.5% in assay [6].

In the case of `Cc1nc2c(cc1C(=O)N/N=C/c1ccc([N+](=O)[O-])cc1)c(=O)n(C)c(=O)n2C`, the growth inhibition in assay [1] is -33.4%; in assay [2], -21.8%; in assay [3] it was -11.9%; in assay [4] it was -5.75%; in assay [5] it was -50.9%; in assay [6], 18.1%.

Take `CS(=O)(=O)OCC1OC(n2ccc(NC(=O)c3ccccc3)nc2=O)CC1OS(C)(=O)=O` (configuration not stated): the growth inhibition is 0.5% in assay [1]; -16.9% in assay [2]; -5.8% in assay [3]; -11.7% in assay [4]; -14.8% in assay [5]; -4% in assay [6].

Consider `Cc1cc(Cl)c(=O)n(-c2ccccc2)n1`, for which the growth inhibition in assay [1] was 3.65%; in assay [2], -9.7%; in assay [3], -9.95%; in assay [4] it was -27.8%; in assay [5] it was 4.75%; in assay [6], -16.1%.

For the molecule `O=C(NC(=S)Nc1ccsc1)c1ccccc1`, the growth inhibition in assay [1] was 14.6%; in assay [2], 0.7%; in assay [3] it was 2.6%; in assay [4] it was 8.85%; in assay [5], -2.15%; in assay [6], -6.35%.

Turning to `CCOC(=O)C1=NN(c2ccccc2)C(=O)/C1=C\n1c(=S)sc2ccccc21`, the growth inhibition in assay [1] was -7.25%; in assay [2] it was -24.4%; in assay [3], -6.5%; in assay [4], -16.1%; in assay [5], -11.8%; in assay [6], -2.4%.

As to `Nc1c(-c2nc3ccccc3[nH]2)sc(=S)n1-c1ccccc1`, the growth inhibition in assay [1] is -6.4%; in assay [2], -21.4%; in assay [3] it was 1.75%; in assay [4], 2.2%; in assay [5], -4.2%; in assay [6] it was -17.9%.

Regarding `O=C(O)CNC(=O)NC(Cc1ccccc1)C(=O)O` (configuration not stated), the growth inhibition was 9.1% in assay [1]; 12.4% in assay [2]; -0.45% in assay [3]; 71.5% (active) in assay [4]; 18.6% in assay [5]; 8% in assay [6].

With `CS(=O)(=O)C(c1nc2n(c1O)C(=N)N=N2)c1nc2n(c1O)C(=N)N=N2` (configuration not stated), the growth inhibition in assay [1] is -3.2%; in assay [2] it was 12.1%; in assay [3] it was -6.15%; in assay [4], -17.1%; in assay [5] it was -5.2%; in assay [6], 9.8%.

Values taken from PubChem BioAssay (NCI).
